Laboratory results reported in ChEMBL document CHEMBL1157539, “Thousands of chemical starting points for antimalarial lead identification” (Nature, 2010).

What was measured:
Format in all cases: functional
Plasmodium falciparum [1] = assay: GSK_TCMDC: Inhibition of Plasmodium falciparum 3D7 in whole red blood cells, using parasite LDH activity as an index of growth. Test compounds present at 2uM
Plasmodium falciparum [2] = assay: GSK_TCMDC: Inhibition of Plasmodium falciparum Dd2 in whole red blood cells, using parasite LDH activity as an index of growth. Test compounds present at 2uM
HepG2 = assay: GSK_TCMDC: Percent inhibition of human HepG2 cell line. Test compounds present at 10uM.

Structure (SMILES) | Inhibition (Plasmodium falciparum [1]) [%] | Inhibition (Plasmodium falciparum [2]) [%] | Inhibition (HepG2) [%]
COc1ccc2nccc([C@@H](O)CN3CCC(NC(=O)C(c4cc5ccccc5o4)N4CCN(c5ccccc5)CC4)CC3)c2c1 (some centres undefined) | 99 | 99 | 19
O=C(Nc1cccc(CN2CCCN(CC3CC3)CC2)c1)c1ccc(-c2ccccc2)cc1.O=C(O)C(F)(F)F | 96 | 5 | 15
CN1CCC(NCc2ccc(-c3ccc(S(=O)(=O)NCc4ccccc4)s3)cc2)CC1.O=C(O)C(F)(F)F | 99 | 95 | 77
CCCN(Cc1nnc(-c2ccco2)o1)C(=O)C1CCN(c2ncc(C(F)(F)F)cc2Cl)CC1 | 98 | 92 | 19
O=C(/C=C/c1ccc(Cl)c(Cl)c1)NCCCCCN1CCC(n2c(=O)[nH]c3ccccc32)CC1 | 97 | 0 | 38
N=C(N)Nc1nc(-c2ccc(NCc3ccc(CNc4cccc(-c5csc(NC(=N)N)n5)c4)cc3)cc2)cs1 | 100 | 99 | 11
O=C(Nc1ccc(-c2nc3ccccc3[nH]2)cc1)c1cnc(Cl)c(Cl)c1 | 100 | 95 | 11
O=C(NC1CC1)c1cnc(N2CCN(Cc3ccc(Cl)cc3)CC2)c(Cl)c1.O=C(O)C(F)(F)F | 93 | 91 | 39
CC(C)CC(=O)N1CCNC[C@@H]1C(=O)NCc1ccc(Cl)c(Cl)c1.O=C(O)C(F)(F)F | 99 | 16 | 0
O=[N+]([O-])c1ccccc1/C=N/Nc1ccnc2cc(Cl)ccc12 | 100 | 89 | 0
Nc1nc(O)c2c(n1)CCc1c(Br)cccc1-2 | 97 | 0 | 66
COc1ccc2ncc(F)c([C@@H](O)CN3CCC(NCc4ccc5c(c4)NCCS5)CC3)c2n1.Cl | 99 | 69 | 77
CCN(CCCN1CCCCC1)c1cc(C)nc(Nc2cc(C(F)(F)F)ccc2C)n1.O=C(O)C(F)(F)F | 96 | 41 | 35
O=c1cc(NCCCNCc2ccccc2-c2ccccc2)[nH]c2ccccc12 | 88 | 46 | 0
COC(=O)Nc1nc2cc3c(cc2s1)OCCO3 | 99 | 0 | 0
Cc1c2ccc(N(C)c3ccnc(Nc4ccc5c(c4)nc(NC(C)C)n5C)n3)cc2nn1C.Cl | 100 | 100 | 2
CCc1c[nH]c2c(N3CCCS3(=O)=O)cc(C(=O)N[C@@H](Cc3ccccc3)[C@H](O)CNC(C)(C)CCCC(C)C)cc12 | 96 | 98 | 13
CC(=O)Oc1cc(C(=O)Nc2ccc(Cl)cc2)cc2ccccc12 | 88 | 47 | 16
O=C(/C=C/c1ccc(Cl)c(Cl)c1)NCCCCCN1CCC(CCNC(=O)/C=C/c2cc(C(F)(F)F)ccc2F)CC1 | 98 | 46 | 25
O=C(/C=C/c1ccc(Cl)c(Cl)c1)NCCCCCN1CCN(C(=O)Nc2ccc(OC(F)F)cc2)CC1 | 99 | 0 | 20
Cc1ccc(CNC(=O)[C@H](CCCN)Nc2cc(C)nc(NCC3CCCCC3)n2)cc1.O=C(O)C(F)(F)F | 90 | 0 | 1
CCC(C)NCCC(c1ccccc1)c1ccccc1O.Cl (centres undefined) | 97 | 74 | 4
Fc1ccc2c(NN=Cc3ccccc3)ccnc2c1 | 100 | 99 | 1
COc1cc(OC)cc(-c2nn(-c3ccc([N+](=O)[O-])cc3Cl)c(=S)n2CC2CCCO2)c1 (centres undefined) | 98 | 98 | 5
COc1ccc(OC)c(NC(=O)C2c3ccccc3C(=O)N(CC(C)C)C2c2cccs2)c1 (centres undefined) | 100 | 66 | 9
Cn1nccc1C(=O)NCCNCc1cccc(-c2cccc(-c3nc4cc(C(F)(F)F)ccc4[nH]3)c2)c1.O=C(O)C(F)(F)F | 100 | 99 | 39
CS(=O)(=O)Cc1ccc(Nc2nccc(-c3c(-c4cccc(NC(=O)c5c(F)cccc5F)c4)nn4ncccc34)n2)cc1 | 97 | 93 | 86
COc1ccc(NC(=O)/C=C/c2ccccc2Cl)cc1OCCN1CCC(Cc2cc3ccccc3[nH]2)CC1.Cl | 92 | 8 | 56
